For assay [1], the system named is Vero E6 infected with SARS-CoV-2. Kind of assay: morphology score (similarity to uninfected cells); higher = more like uninfected cells. The following applies: 24 h.
Assay [2] has the same test system. Kind of assay: SARS-CoV-2 infection rate relative to infected DMSO; higher = more infection, active = 60 or less. The following applies: 24 h.

The record followed here is the supplement of paper PMC13380429.

In assay [1], `COc1ccc(CC(C)NCC(O)c2ccc(O)c(NC=O)c2)cc1` (stereo not given) [formoterol] (10 µM) came in with a morphology score of 0.0444. Also, in assay [2], the SARS-CoV-2 infection rate was 100% (inactive).

Take `CC(C)(S)C(=O)N[C@@H](CS)C(=O)O` [bucillamine] (10 µM): the morphology score in assay [1] was -0.0447. In assay [2], the SARS-CoV-2 infection rate was 107% (inactive).

In assay [1], `NC[C@H]1O[C@H](O[C@H]2[C@H](O)[C@@H](O[C@H]3O[C@H](CO)[C@@H](O)[C@H](N)[C@H]3O)[C@H](N)C[C@@H]2N)[C@H](N)C[C@@H]1O` [tobramycin] (10 µM) yielded a morphology score of 0.095. The SARS-CoV-2 infection rate in assay [2] was 113% (inactive).

In assay [1], `Nc1cc(F)ccc1NC(=O)/C=C/c1cnn(C/C=C/c2ccccc2)c1` (0.833333 µM) showed a morphology score of -0.0979. Besides, the SARS-CoV-2 infection rate in assay [2] is 109% (inactive).

Compound `CC(C)(O)CS(=O)(=O)Nc1ccc2c(c1)CCN(C(=O)COc1cccnc1)C2` [Nampt-IN-1] (10 µM) displayed a morphology score in assay [1] of -0.0571. For the same compound, in assay [2], the SARS-CoV-2 infection rate is 104% (inactive).
